The structures appear in SMILES notation. Several values for one entry are separate records, joined by “and”; a condition that tells them apart may be missing. Identical values can stand only once. Like-named read-outs stand apart in the source and are kept apart here.

These results are taken from publication PMC5540273 (PLoS ONE, 2017).

The subject of one test is GRK4. To be noted: concentration: 1 μM, replicates: in singlicate, n = 1.
A further test concerns GRK7. The following applies: concentration: 1 μM, replicates: in singlicate, n = 1.
The next test has as its system GSK3A. To be noted: concentration: 1 μM, replicates: in singlicate; n = 1.
For another test, the system named is GSK3B. To be noted: n = 1.
The subject of the next test is T1, HASPIN.
T1 construct: gene GSG2
The following applies: concentration: 1 μM, replicates: in singlicate, n = 1.

Another test deals with HCK. To be noted: concentration: 1 μM, replicates: in singlicate; n = 1.
Another test concerns HIPK1. The following applies: concentration: 1 μM, replicates: in singlicate, n = 1.
For a further test, the system named is HIPK2. The following applies: concentration: 1 μM, replicates: in singlicate, n = 1.
The next test deals with HIPK3. The following applies: concentration: 1 μM, replicates: in singlicate, n = 1.
Another test concerns HIPK4. To be noted: concentration: 1 μM, replicates: in singlicate, n = 1.
Where [1] appears, read: concentration: 1 μM, replicates: in singlicate.
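Also: KINOMEscan kinase panel screen.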

Regarding `COCCNC(=O)c1ccc(-c2cc(C(=O)NC3CC3)cc(F)c2C)cc1` [GW868318], the “%Inh” value in the test with GRK4 is 7%; in the test with GRK7, 28%; in the test with GSK3A it was 0%; in the test with GSK3B (setting [1]) it was 42%; in the test on HASPIN, 0%; in the test on HCK it was 24%. The “%Inh” value in the test on HIPK1 was 23%; in the test on HIPK2 it was 15%; with HIPK3, 35%; with HIPK4 it was 17%.
In the case of `NCCNS(=O)(=O)c1ccc(-c2ccnc3[nH]ccc23)cc1` [GSK977617], the “%Inh” value was 69% and 37% in the test with GRK4 (1 µM); 92.1% and 90.1% with GRK7 (1 µM); 0% with GSK3A; 0% and 10% in the test with GSK3B (concentration: 1 μM, replicates: in singlicate, 1 µM); 95.3% and 86% in the test with HASPIN (1 µM); 0% in the test with HCK. For the same molecule, the “%Inh” value in the test with HIPK1 (1 µM) is 95.6% and 94.2%; in the test on HIPK2 (1 µM), 96% and 89%; in the test with HIPK3 (1 µM), 97.4% and 95.9%; in the test on HIPK4 (1 µM), 77% and 64%.
Turning to `Fc1ccc(-c2ncn(CCCN3CCOCC3)c2-c2ccccn2)cc1` [SB-211742], the “%Inh” value with GRK4 came to 0%; with GRK7 it was 0%; with GSK3A, 0%; in the test with GSK3B (setting [1]), 0%; with HASPIN, 0%; with HCK it was 6%. Also, the “%Inh” value in the test with HIPK1 was determined as 38%; in the test on HIPK2 it was 0%; in the test with HIPK3 it was 0%; in the test on HIPK4, 26%.
Consider `Cc1cccc(Cn2ccn3c(=O)cc(N4CCOCC4)nc23)c1` [GSK2297542], for which the “%Inh” value in the test with GRK4 is listed as 0%; in the test on GRK7, 0%; with GSK3A, 10%; with GSK3B (setting [1]), 3%; in the test on HASPIN, 0%; in the test on HCK it was 0%. Further, the “%Inh” value is recorded as 28% with HIPK1, 0% with HIPK2, 30% in the test on HIPK3 and 15% with HIPK4.
As for `COc1cc2c(cc1OC[C@@H](O)CO)ncc1c3ccc(C#N)cc3[nH]c21`, the “%Inh” value with GRK4 amounted to 73%; with GRK7, 5%; with GSK3A it was 0%; with GSK3B (setting [1]) it was 0%; in the test on HASPIN it was 91.2%; with HCK it was 4%. Further, the “%Inh” value with HIPK1 worked out at 94.4%; in the test with HIPK2, 98%; in the test with HIPK3, 94.2%; with HIPK4 it was 47%.
As to `O=C(c1ccc(-c2cc(-c3c[nH]nc3-c3ccccn3)ccn2)cc1)N1CCOCC1` [GW812171], the “%Inh” value stood at 14% with GRK4; 0% in the test with GRK7; 8% with GSK3A; 7% with GSK3B (setting [1]); 0% in the test with HASPIN; 36% with HCK. For the same molecule, the “%Inh” value in the test on HIPK1 came to 36%; with HIPK2 it was 0%; in the test on HIPK3, 6%; with HIPK4, 7%.
Turning to `NS(=O)(=O)CCc1cccc(Nc2nccc(-c3c(-c4cccc(NC(=O)c5c(F)cccc5F)c4)nn4ccccc34)n2)c1` [GSK336735], the “%Inh” value in the test on GRK4 is on record as 43%; in the test on GRK7, 12%; in the test on GSK3A it was 20%; in the test with GSK3B (setting [1]), 6%; in the test with HASPIN, 0%; in the test on HCK, 98.9%. In addition, the “%Inh” value turned out to be 0% with HIPK1, 0% in the test on HIPK2, 8% in the test with HIPK3 and 25% in the test on HIPK4.
On to `CC(C)(C)n1cnc2c(N)ncnc21` [SKF-97359], for which the “%Inh” value in the test with GRK4 is listed as 5%; in the test with GRK7 it was 0%; in the test on GSK3A, 0%; with GSK3B (setting [1]), 0%; with HASPIN, 65%; with HCK it was 0%. In addition, the “%Inh” value with HIPK1 came out at 13%; with HIPK2 it was 16%; with HIPK3 it was 0%; with HIPK4, 0%.
As to `Nc1nccc(-c2c(-c3ccc(F)cc3)ncn2C2CCN(CC(F)(F)F)CC2)n1` [SB-236560], the “%Inh” value came to 10% with GRK4; 2% in the test with GRK7; 0% with GSK3A; 0% in the test with GSK3B (setting [1]); 36% in the test on HASPIN; 0% in the test on HCK. Further, the “%Inh” value is listed as 27% with HIPK1, 57% in the test on HIPK2, 0% with HIPK3 and 0% in the test on HIPK4.
As for `NS(=O)(=O)c1cccc(-c2ccc3ncc(N4CCOCC4)nc3c2)c1` [GSK1535721], the “%Inh” value in the test on GRK4 came to 0%; in the test on GRK7 it was 0%; in the test with GSK3A, 19%; in the test with GSK3B (setting [1]) it was 0%; with HASPIN, 36%; with HCK, 0%. The “%Inh” value in the test on HIPK1 came to 10%; in the test with HIPK2, 0%; with HIPK3, 1%; in the test on HIPK4 it was 0%.
As for `O=C1NC(=O)C(N2CCc3ccccc32)=C1c1cccc(Cl)c1` [SB-408010], the “%Inh” value is given as 29% in the test with GRK4; 5% in the test with GRK7; 2% in the test on GSK3A; 27% in the test with GSK3B (1 µM); 0% in the test on HASPIN; 25% in the test with HCK. The “%Inh” value with HIPK1 was found to be 27%; in the test on HIPK2, 13%; in the test on HIPK3 it was 7%; in the test with HIPK4, 0%.
Take `O=C(NCCNc1ccnc(Nc2ccc(F)cc2)n1)c1cc2ccccc2s1` [GSK1379874]: the “%Inh” value in the test with GRK4 is listed as 0%; in the test on GRK7 it was 0%; with GSK3A, 0%; in the test on GSK3B (setting [1]), 6%; in the test with HASPIN, 19%; with HCK, 0%. Further, the “%Inh” value in the test on HIPK1, in the test on HIPK2, in the test with HIPK3 and with HIPK4 was 0% in each case.
For `Cc1cccc(-c2nc(Nc3ccc4ncsc4c3)c3ccccc3n2)n1` [GW867588], the “%Inh” value with GRK4 is on record as 0%; with GRK7 it was 7%; with GSK3A it was 3%; in the test on GSK3B (setting [1]) it was 5%; with HASPIN it was 16%; with HCK, 24%. Also, the “%Inh” value with HIPK1 was found to be 0%; in the test with HIPK2, 11%; in the test with HIPK3, 0%; in the test on HIPK4, 6%.
For `CC(C)Oc1ccc2c(-c3ccnc(Nc4ccc(N5CCN(C)CC5)cc4)n3)cnn2n1` [GW696155], the “%Inh” value in the test on GRK4 is 84%; in the test with GRK7, 0%; in the test with GSK3A, 0%; in the test with GSK3B (setting [1]), 6%; in the test on HASPIN, 70%; in the test with HCK, 0%. For the same molecule, the “%Inh” value was found to be 97.2% with HIPK1, 98.7% in the test with HIPK2, 98.5% in the test on HIPK3 and 83% in the test with HIPK4.
For the molecule `CN(C1=C(c2ccccc2)C(=O)NC1=O)c1ccccc1` [SB-334860], the “%Inh” value in the test on GRK4 is 0%; in the test on GRK7, 0%; in the test with GSK3A it was 13%; in the test on GSK3B (1 µM), 0%; in the test on HASPIN it was 0%; in the test with HCK, 0%. Besides, the “%Inh” value in the test with HIPK1 amounted to 3%; with HIPK2, 0%; with HIPK3, 15%; in the test on HIPK4, 2%.
Regarding `O=c1cc(N2CCOCC2)nc2n(Cc3cccc(C(F)(F)F)c3)ccn12` [GSK2297543], the “%Inh” value in the test with GRK4 worked out at 0%; with GRK7, 0%; in the test on GSK3A, 6%; with GSK3B (setting [1]), 3%; in the test on HASPIN it was 0%; with HCK, 0%. In addition, the “%Inh” value in the test on HIPK1 worked out at 18%; in the test on HIPK2 it was 0%; in the test with HIPK3, 7%; in the test with HIPK4, 1%.
